Test system: RARa homodimer (NR concentration 270 nM)
Test: PBM binding z-score (relative to random genomic background probes); higher = stronger binding; sequences stand for … in GC…GCGATTGACAGCGTAGAATGAAGG
Method in brief: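 For binding z-scores, the reference was random background probes on custom Agilent 4×180K protein-binding microarrays. These arrays were incubated 1 h with ligand-free nuclear receptor dimers in PBS pH 7.4, 2% milk, 0.02% Triton X-100, 1 mM DTT, 0.2 mg/mL BSA and 0.4 mg/ml salmon testes DNA. Fluorescence was scanned after antibody detection of each partner (one per run) and regression-normalized.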

| Sequence | PBM binding z-score |
| --- | --- |
| CGTCCAAGGTCGTAGGAGGTCAGTGAAGACAGAT | 0.332 |
| TCTGCTAGGTCAACGATGATCAGCTAATCTGCTA | -0.998 |
| TCAAATAGGTAAAGGTGAAAGTCGAACGATATGA | 0.988 |
| TCTATTAGTTGATTAGGGCAACTGAAACAGCGGA | 0.703 |
| AGAATGAGGTAATACGTAGATCAGGGAAGAAAGT | 0.262 |
| ACTATTAGTTGACTTAGGACAACCGATACGACGC | 0.875 |
| AGTCAAAGTTCAGGACGAAGTAACGTAAAGCACG | 1.14 |
| TCTTGTAGATCAAGGGTTAAGAAAGCCGAAGCCT | -0.354 |
| CGAACTAGGTCGGAACAGGACAGTGAAGGATGAT | -0.0866 |
| AGAACGAGGGCAATAAGTTGATAGCACGGGTGGC | 0.04 |
| AGAACGATGGCACGCTGAGTTGATAGCAGAGTAG | -0.387 |
| GATACAGGGTCAGCTAGAGGACAGAGTATGGAAA | 0.599 |
| TCATATAGGTAAATGCTAGGTGAAAGTGCGATCT | 1.15 |
| GCTAGTTGGTCAGTAAAAGGTCAGACACCGGTCG | 0.966 |
| AGAATGAGGTTACCAAACATCAGGGAAACGCTTG | -0.309 |
| ACTCGGAAGACAAAGGTCAGAGCTACGCCAGTGA | 0.864 |
| ACAGACAGGTTAGTGAAGGTAACTCAGCTGGACG | 0.0654 |
| TCTATTAGTTGACTAGGGCAACCGAAACAGCGGA | 0.68 |
| ACTAGCAGGCCAAGTTTGGGTCACTTAAACAAAG | -0.389 |
| CCTACTGGGCCACGAAAGCTCATTGATTCAGTGA | -0.375 |

| Sequence | PBM binding z-score |
| --- | --- |
| ACTAGCAGGCCAGGTTTGGGTCACTCAAACAAAG | -0.279 |
| TAGCCTACGTCAGATCGGGCCAGTATACGCTATA | -1.02 |
| TAGCCTAGGTCATTCAGGGGCCAGTTTAGAAAGC | -0.367 |
| CTCGAAAGGTCGTGCTCACGTGAGTATACCAAAC | -0.039 |
| GCTCGGAGGACAAGGTCAGAGCATTGTCCGTAGA | -0.974 |
| TAGCCTAGGTCAGATCGGGCAAGTATACGCTATA | -0.377 |
| CAAACTAGGTCAAGGTCATAGTCGGTTTGTGCCA | 1.31 |
| TTACCAAGGTGAAGGTCCTTGATCCCTCTGTAGA | -0.146 |
| CGAACGAGGGCATGAGTTGACAGCAAATGCCGAT | -0.609 |
| ATCGAAAGGTCGAACGTGAGTATACCCACCCGAA | 0.171 |
| TCTGCTAGGTCAGCTGGTCAGCTAACGAGCTGCC | -1.54 |
| GATACAGGGTCAGCCAGAGGCCAGAGTATGGAAA | 0.402 |
| GCTATTAGTTGAAAGGGCAACCCAATGATTCTCG | 0.81 |
| GCGACTGGGGCATCAGCAGTTTACCATAACTTAA | 0.0729 |
| ATATGAAGGTTACATCCGGGTCATTCAGGCTATG | 0.977 |
| CGTCAAAGATCAACTAAGGTAACGTAAAGCACGC | 0.595 |
| AGATTGAGGTTAAGATCAGGGAAACAGAATACAT | 1.33 |
| GATACAGGGTCAAGGCCAGCGTACGCGTATTGAT | 1.03 |
| AGTACGAGGGCACGCTGAGTTGATAGCAGAGTAG | -0.0662 |
| TGAATGAGGTTAAAGATCCGGGAACGTGGCGTCG | -0.669 |

Source: the supplement of paper PMC6555819
